According to PubChem BioAssay (Tox21):
Results filed as inconclusive are left out. Values without a mark were called inactive. Activity calls are given as the source filed them. The call rests on the fitted dose curve; in most records, active means well fitted cell-killing curve with a large enough effect in the repeat runs; inconclusive means weak or mixed curves; inactive means flat fitted curve, though single readings scatter.

Test: qHTS assay to identify small molecule antagonists of the estrogen receptor beta (ER-beta) signaling pathway - cell viability counter screen (AID 1259382); further: nearly all actives have a fitted effect of over 55% in size
Settings: ER-beta-UAS-bla HEK293T viability, CellTiter-Glo luminescence, 16 h; series mostly up to 92.4 µM; activity change, negative = cytotoxicity: at the top concentration
Excerpt: U.S. Tox21 Program National Center for Advancing Translational Sciences [NCATS] NIH Chemical Genomics Center [NCGC] U.S. Environmental Protection Agency [EPA] National Institutes of Environmental Health Sciences [NIEHS] National Toxicology Program [NTP] U.S. Food and Drug Administration [FDA] Tox21 Assay Overview: Estrogen receptor (ER), a nuclear hormone receptor, plays an important role in development, metabolic homeostasis and reproduction. Two subtypes of ER, ER-alpha and ER-beta, have similar expression patterns with some uniqueness in both types. Endocrine disrupting chemicals (EDCs) and their interactions with steroid hormone receptors like ER causes disruption of normal endocrine function. To identify the compounds that inhibit ER signaling, an ER-beta-UAS-bla GripTite cell line (Life Technologies, Madison, WI, USA) containing a beta-lactamase reporter gene under the control of an UAS response element was used to screen Tox21 10K compound library. The cytotoxicity of the Tox21 compound library against the ER-beta-bla cell line was tested in parallel by measuring the cell viability using CellTiter-Glo assay in the same wells.
Tox21 Assay Protocol Summary: ER-beta-UAS-bla HEK293T cells were dispensed at 2,000 cells/4 uL of assay medium containing 2% charcoal stripped FBS per well into black wall/clear-bottom 1536-well plates using a Multidrop Combi (ThermoFisher Scientific, Waltham, MA) dispenser. After the assay plates were incubated at a 37C and 5% CO2 for 6 hr, 23 nL of compounds dissolved in DMSO, positive controls or DMSO only was transferred to the assay plate by a Pintool station (Kalypsys, San Diego, CA), followed by addition of 1 uL (1nM as final concentration) of 17-beta-estradiol (E2) in assay medium using a Flying Reagent Dispenser (FRD, Aurora Discovery, San Diego, CA). The plates were incubated at 37C and 5% CO2 for 16 hr. Then 1 uL of LiveBLAzer B/G FRET substrate was added using a Flying Reagent Dispenser, the plates were incubated at room temperature for 2 hours, and fluorescence intensity was measured by an Envision plate reader (PerkinElmer, Shelton, CT). For cell viability readout that measures cytotoxicity, 4 uL/well of CellTiter-Glo reagent was added into the assay plates using a FRD. After 30 min incubation at room temperature, the luminescence intensity in the plates was measured using a ViewLux (PerkinElmer) plate reader.
On the % scale 0 is the no-effect control and ±100 the full control effect; potency means the concentration at half of the fitted maximal effect.

Row | SMILES | activity change, negative = cytotoxicity | Potency
1 | CC(=O)NC1CCSC1=O (stereo not given) | 3.08% [at 42.5 µM] | 
2 | NC(=O)CI | -15.4% | 
3 | C/C=C/C=O | -12.8% | 
4 | IC(I)=C(I)I |  | 21.7 µM (active)
5 | Clc1ccc(C2(Cn3cncn3)CC(Br)CO2)c(Cl)c1 (stereo not given) | 3.53% | 
6 | CCOc1nc(F)cc2nc(S(=O)(=O)Nc3c(Cl)cccc3Cl)nn12 | 2.43% | 
7 | Cn1sc(Cl)cc1=O | 4.51% | 
8 | COC(=O)C(Br)CBr (stereo not given) | 7.38% | 
9 | CCC(COC(=O)c1cc(OC)c(OC)c(OC)c1)(c1ccccc1)N(C)C (stereo not given) | -8.3% [at 42.5 µM] | 
10 | O=C(Nc1ccccc1)Nc1cnns1 | 0.005% | 
11 | C[C@]12CC[C@H]3[C@@H](CCC4=CC(=O)CC[C@@H]43)[C@@H]1CC[C@@H]2OC(=O)CCC1CCCCC1 | 2.32% [at 42.5 µM] | 
12 | CCCCCCCCOC(=O)c1ccc(C(=O)OCCCCCCCC)c(C(=O)OCCCCCCCC)c1 | 1.6% | 
13 | [CH3][Sn]([CH3])([Cl])[Cl] | 4.77% | 
14 | CCCCC(CC)COP(=O)(Oc1ccccc1)Oc1ccccc1 (stereo not given) | -22% | 
15 | CC(=O)CCC(C)=O | 0.743% | 
16 | Brc1ccc(Oc2ccccc2)cc1 | -1.61% | 
17 | CC(C)(CCl)C(=O)Cl | 7.03% | 
18 | Nc1nc(=S)[nH][nH]1 | 3.37% | 
19 | C/C(=C\c1ccccc1)[N+](=O)[O-] | -23.9% | 
20 | Clc1cccc2ccccc12 | 4.97% | 

Row | SMILES | activity change, negative = cytotoxicity | Potency
21 | CCOP(=S)(Oc1ccc([N+](=O)[O-])cc1)c1ccccc1 (stereo not given) | 9.42% | 
22 | CCOC(=O)CBr | 5.17% | 
23 | O=Cc1ccc2c(c1)OCO2 | -3.38% | 
24 | CCCCCCC#N | -3.58% | 
25 | ClC=C(Cl)Cl | 0.215% | 
26 | O=S1OC[C@@H]2[C@H](CO1)[C@]1(Cl)C(Cl)=C(Cl)[C@@]2(Cl)C1(Cl)Cl (stereo not given in full) | 3.15% | 
27 | CC(C)(OO)c1ccccc1 | -0.874% | 
28 | CC(=O)[C@H]1CC[C@H]2[C@@H]3CC[C@H]4C[C@](C)(O)CC[C@]4(C)[C@H]3CC[C@]12C | 3.38% [at 42.5 µM] | 
29 | c1ccc(C2CC2)c(OCC2=NCCN2)c1 | -2.79% [at 42.5 µM] | 
30 | O=S(=O)(Cl)c1ccccc1 | 6.12% | 
31 | CC(C)(Cl)[N+](=O)[O-] | -8.35% | 
32 | CC(=O)C(C)(C)C | 0.993% | 
33 | CN1C(=O)NC(=O)C(C)(C2=CCCCC2)C1=O (stereo not given) | 2.78% [at 42.5 µM] | 
34 | CC1CC(CC2CCC(N)C(C)C2)CCC1N (stereo not given) | -22.3% | 
35 | N#CCC#N | 2.24% | 
36 | CCO[C@H]1O[C@@H]2OC3(C)CC[C@H]4[C@H](C)CC[C@@H]([C@H]1C)[C@@]24OO3 | -12.5% [at 42.5 µM] | 
37 | CC(C)(C)C(O)C(Oc1ccc(Cl)cc1)n1cncn1 (stereo not given) | -13.5% | 
38 | CC(C)N(C(=O)COc1nnc(C(F)(F)F)s1)c1ccc(F)cc1 | -13.3% | 
39 | Cc1ccc(N)cc1C | 1.13% | 
40 | O=[Se]=O | -4.77% [at 42.5 µM] | 
